The whole screen tested about 39,000 compounds, of which about 3,300 (8.5%) were called active. The sample as a whole holds a higher share of actives than the screen did.
Tested on: HepG2
Test: cytotoxicity call (relative viability < 0.9)
Details: 10 µM

| Compound | cytotoxicity call |
| --- | --- |
| O=C(O)C=CC=Cc1ccccc1 | inactive |
| CO[C@H]1CN(C)C(=O)c2cc(NC(=O)Nc3ccccc3)ccc2OC[C@@H](C)N(C(=O)CN(C)C)C[C@H]1C | inactive |
| COc1ccccc1NC(=O)N(C)C[C@@H]1Oc2cc(Br)ccc2S(=O)(=O)N([C@@H](C)CO)C[C@@H]1C | inactive |
| COC(=O)C1=C(C)NC(C)=C(C(=O)OCCN2CCN(C(c3ccccc3)c3ccccc3)CC2)C1c1cccc([N+](=O)[O-])c1 (configuration not stated) | active |
| Cc1ccc(S(=O)(=O)Nc2ccc3c(c2)C(=O)N([C@H](C)CO)C[C@@H](C)[C@H](CN(C)C(=O)Cc2ccccc2)OCCCC[C@@H](C)O3)cc1 | inactive |
| C[C@H](CO)N1C[C@H](C)[C@H](CN(C)Cc2cccc(F)c2)OCc2ccccc2-c2c(n(C)c3ccccc23)C1=O | active |
| C[C@@H]1CN([C@H](C)CO)C(=O)c2cc(NS(=O)(=O)c3ccccc3)ccc2O[C@@H](C)CCCCO[C@@H]1CN(C)C(=O)NC1CCCCC1 | inactive |
| C[C@H](CO)N1C[C@H](C)[C@H](CN(C)S(=O)(=O)c2ccccc2)Oc2ccc(NC(=O)Nc3cccc4ccccc34)cc2C1=O | inactive |
| O=c1ccn([C@H]2O[C@H](CO)[C@@H](O)[C@@H]2O)c(=S)[nH]1 | active |
| C[C@@H]1CCCCO[C@@H](CN(C)Cc2ccc3c(c2)OCO3)[C@@H](C)CN([C@@H](C)CO)C(=O)c2cc(NS(=O)(=O)c3ccc(F)cc3)ccc2O1 | active |
| CCc1ccc(NC(=O)C2CCN(S(=O)(=O)c3c(C)[nH]c(=O)[nH]c3=O)CC2)cc1 | active |
| C[C@@H]1CN([C@@H](C)CO)C(=O)c2cc(NC(=O)CCN3CCOCC3)ccc2O[C@H]1CN(C)S(C)(=O)=O | inactive |
| Cc1noc(C)c1S(=O)(=O)Nc1ccc2c(c1)C(=O)N([C@@H](C)CO)C[C@H](C)[C@@H](CN(C)S(=O)(=O)c1cn(C)cn1)OCCCC[C@H](C)O2 | inactive |
| O=C(Nc1ccc2ccccc2c1)c1ccc(Cl)cc1Cl | inactive |
| C[C@H](CO)N1C[C@H](C)[C@H](CN(C)S(=O)(=O)c2ccc(Cl)cc2)Oc2ccc(NS(=O)(=O)c3cn(C)cn3)cc2C1=O | inactive |
| C[C@@H]1CN([C@H](C)CO)C(=O)c2cc(C#Cc3ccccc3F)cnc2O[C@H]1CN(C)S(=O)(=O)c1ccccc1F | inactive |
| C[C@H](CO)N1C[C@H](C)[C@@H](CN(C)Cc2ccc(-c3ccccc3)cc2)Oc2ccc(NC(=O)Cn3cnnn3)cc2CC1=O | inactive |
| O=c1nc(Nc2ccccc2)cn[nH]1 | inactive |
| COC1=CC(=O)C(O)=CC1=CC=Cc1ccccc1 | active |
| CCS(=O)(=O)N1CC[C@]2(CC1)CN([C@@H](CO)c1[nH]c3cc(ccc3c12)OC)C(=O)Cc1ccccn1 | inactive |
| C[C@@H]1CN([C@H](C)CO)C(=O)c2c(c3ccccc3n2C)-c2ccccc2CO[C@@H]1CN(C)Cc1ccc2c(c1)OCCN2C | active |
| Cc1noc(C)c1NC(=O)Nc1ccc2c(c1)C(=O)N([C@@H](C)CO)C[C@H](C)[C@@H](CN(C)Cc1ccc(Cl)c(Cl)c1)O2 | inactive |

| Compound | cytotoxicity call |
| --- | --- |
| C[C@H]1CN([C@@H](C)CO)C(=O)c2cccc(NC(=O)c3cnccn3)c2O[C@H]1CN(C)S(=O)(=O)c1ccc(F)cc1 | inactive |
| COc1ccc(S(=O)(=O)N(C)C[C@@H]2OCCCC[C@@H](C)Oc3ccc(NS(=O)(=O)c4ccc(Cl)cc4)cc3C(=O)N([C@H](C)CO)C[C@H]2C)cc1 | active |
| CCCCOC(=O)c1ccc(O)cc1 | inactive |
| O=C1OCCN/C1=C/C(=O)c1ccccc1 | active |
| CS(=O)(=O)N1CCOC[C@@]2(C1)CN(S(=O)(=O)C1CC1)CCO2 | inactive |
| CC(=O)Nc1nc(C(=O)O)cs1 | inactive |
| C[C@@H]1CN([C@@H](C)CO)C(=O)c2cc(NS(=O)(=O)c3ccc(Cl)cc3)ccc2O[C@@H](C)CCCCO[C@H]1CN(C)C(=O)C1CCCCC1 | inactive |
| Cc1noc(C)c1S(=O)(=O)Nc1ccc2c(c1)C(=O)N([C@H](C)CO)C[C@H](C)[C@@H](CN(C)S(=O)(=O)c1c(C)noc1C)O2 | inactive |
| C[C@@H]1CN([C@@H](C)CO)C(=O)Cc2cc(NC(=O)Nc3ccc(C(F)(F)F)cc3)ccc2O[C@H]1CN(C)C(=O)Nc1ccc(F)cc1 | inactive |
| CCCNC(=O)N(C)C[C@@H]1Oc2ncc(-c3ccc(C(=O)N(C)C)cc3)cc2C(=O)N([C@H](C)CO)C[C@H]1C | inactive |
| C[C@@H]1CCCCO[C@H](CN(C)S(=O)(=O)c2cccs2)[C@H](C)CN([C@@H](C)CO)C(=O)c2cc(NS(=O)(=O)c3cn(C)cn3)ccc2O1 | inactive |
| C[C@H](CO)N1C[C@H](C)[C@H](CN(C)C(=O)Nc2cccc3ccccc23)Oc2ccc(NC(=O)C3CCCCC3)cc2CC1=O | active |
| Cc1ccc(S(=O)(=O)N(C)C[C@@H]2OCCCC[C@@H](C)Oc3ccc(NC(=O)Nc4ccc(C(F)(F)F)cc4)cc3C(=O)N([C@H](C)CO)C[C@H]2C)cc1 | inactive |
| COc1ccc(CN2C[C@@H](C)[C@H](OC)CN(C)C(=O)c3cc(NC(=O)c4nc5ccccc5s4)ccc3OC[C@H]2C)cc1 | inactive |
| O=C(C[C@H]1C[C@H]2c3cc(NC(=O)c4ccc5c(c4)OCO5)ccc3O[C@H]2[C@@H](CO)O1)NCCc1ccccc1 | inactive |
| C[C@@H]1CCCCO[C@@H](CN(C)C(=O)Nc2ccc(C(F)(F)F)cc2)[C@H](C)CN([C@H](C)CO)C(=O)c2cc(NS(=O)(=O)c3cccs3)ccc2O1 | active |
| C[C@@H]1CCCCO[C@@H](CN(C)C(=O)Nc2ccccc2)[C@H](C)CN([C@@H](C)CO)C(=O)c2cc(NS(=O)(=O)c3ccccc3)ccc2O1 | inactive |
| C=C1C(CO)C(O)CC1n1cnc2c(=O)[nH]c(N)nc21.O (configuration not stated) | active |
| C[C@H]1CN([C@@H](C)CO)C(=O)Cc2cc(NC(=O)Nc3ccccc3)ccc2O[C@H]1CN(C)Cc1ccc(-c2ccccc2)cc1 | inactive |
| COc1ccc2c3c([nH]c2c1)[C@H](CO)N(C[C@]13CCN(CC1)CC1CCCC1)S(=O)(=O)c1cn(cn1)C | inactive |
| C[C@@H]1CN([C@H](C)CO)C(=O)c2cc(NC(=O)Nc3cccc4ccccc34)ccc2O[C@@H](C)CCCCO[C@@H]1CN(C)Cc1ccccc1 | inactive |
| C[C@@H]1CN([C@H](C)CO)C(=O)c2cc(C3=CCCC3)cnc2O[C@H]1CN(C)S(=O)(=O)c1cn(C)cn1 | inactive |

| Compound | cytotoxicity call |
| --- | --- |
| C[C@H]1CN([C@@H](C)CO)C(=O)Cc2cc(NC(=O)Nc3ccc4c(c3)OCO4)ccc2O[C@H]1CN(C)Cc1ccc(Cl)c(Cl)c1 | active |
| CCCNC(=O)c1cc2c(c(-c3cccc(-c4cc5ccccc5o4)c3)n1)[C@H](CCO)N(C(=O)NC(C)C)C2 | inactive |
| C[C@H](CO)N1C[C@H](C)[C@@H](CN(C)Cc2ccc(Cl)c(Cl)c2)Oc2c(NC(=O)CCCCCC(=O)Nc3ccccc3N)cccc2C1=O | inactive |
| C[C@H]1CN([C@@H](C)CO)C(=O)c2cc(NS(=O)(=O)c3cccs3)ccc2O[C@H]1CN(C)S(=O)(=O)c1ccccc1 | inactive |
| O=C(C[C@@H]1C[C@@H]2c3cc(NC(=O)Nc4ccc(C(F)(F)F)cc4)ccc3O[C@@H]2[C@@H](CO)O1)NCc1ccc(Cl)cc1 | inactive |
| C[C@H]1CN([C@@H](C)CO)C(=O)c2cccc(NC(=O)c3ccc(-c4nccs4)cc3)c2O[C@@H]1CN(C)Cc1ccc(Cl)c(Cl)c1 | inactive |
| C[C@@H]1CN([C@@H](C)CO)C(=O)Cc2cc(NC(=O)Nc3ccc(F)cc3)ccc2O[C@H]1CN(C)C(=O)Nc1ccc(C(F)(F)F)cc1 | inactive |
| C[C@@H]1CN([C@@H](C)CO)C(=O)c2cc(NS(=O)(=O)c3ccc(Cl)cc3)ccc2O[C@@H](C)CCCCO[C@@H]1CN(C)C(=O)Nc1ccc(F)cc1 | inactive |
| C[C@H](CO)N1C[C@H](C)[C@@H](CN(C)Cc2ccc(Oc3ccccc3)cc2)Oc2ccc(NC(=O)Nc3ccc4c(c3)OCO4)cc2CC1=O | inactive |
| C[C@H](CO)N1C[C@H](C)[C@H](CN(C)Cc2ccccc2)Oc2ccc(NC(=O)Cn3cnnn3)cc2C1=O | inactive |
| NNC(=S)NCc1cccs1 | inactive |
| Cl.Nc1ccn(C2OC(CO)C(O)C2(F)F)c(=O)n1 (configuration not stated) | active |
| C[C@H](CO)N1C[C@H](C)[C@@H](CN(C)Cc2ccc(Oc3ccccc3)cc2)Oc2ccc(NC(=O)Cc3ccccc3)cc2CC1=O | inactive |
| CO[C@H](CN(C)C(=O)Nc1ccc(C(F)(F)F)cc1)[C@H](C)CN(Cc1ccccc1Cl)[C@@H](C)CO | inactive |
| C=CC[C@@H](CC(=O)N(CCO)Cc1ccccc1)C(=O)N[C@@H](COC(=O)[C@H](CC=C)Cc1ccc(F)cc1)Cc1c[nH]c2ccccc12 | active |
| C[C@H](CO)N1C[C@H](C)[C@@H](CN(C)S(=O)(=O)c2ccc(F)cc2)Oc2c(NS(=O)(=O)c3ccccc3)cccc2C1=O | inactive |
| C[C@H]1CN([C@@H](C)CO)C(=O)Cc2cc(NC(=O)CCCCCC(=O)Nc3ccccc3N)ccc2O[C@H]1CN(C)Cc1ccc(Oc2ccccc2)cc1 | inactive |
| C[C@H](O)C#Cc1ccc2c(c1)O[C@H](CN(C)C(=O)CN(C)C)[C@@H](C)CN([C@H](C)CO)S2(=O)=O | inactive |
| Cn1nccc1C(=O)NCCN | inactive |
| COc1ccc(S(=O)(=O)Nc2cccc3c2O[C@@H](CN(C)S(=O)(=O)c2ccccc2)[C@H](C)CN([C@H](C)CO)C3=O)cc1 | inactive |
